The record followed here is PubChem BioAssay (Tox21).

Where “and” joins values, the source holds several entries; their conditions need not be identical. Equal entries are not always repeated. Inconclusive results are not listed. A call without a number means that no potency is given here. A structure can be active in one record and inactive in another. Calls of active or inactive are those of the source. The call rests on the fitted dose curve; in most records, active means well fitted cell-killing curve with a large enough effect in the repeat runs; inconclusive means weak or mixed curves, or effect the other way; inactive means flat fitted curve, though single readings scatter.
Potency means the concentration at half of the fitted maximal effect.

The assay can be described thus: qHTS RealTime-Glo MT Cell Viability Assay in HEK293 cells - 16 hour (AID 1224872). Further: nearly all actives have a fitted effect of over 50% in size. On activity change, negative = cytotoxicity: top concentration of the series differs between compounds. The note with it: RealTime-Glo luminescence; series mostly up to 76.8 µM; activity change, negative = cytotoxicity: at the top concentration. An excerpt:
National Center for Advancing Translational Sciences [NCATS]
NIH Chemical Genomics Center [NCGC]
U.S. Environmental Protection Agency [EPA]
National Institutes of Environmental Health Sciences [NIEHS]
National Toxicology Program [NTP]
U.S. Food and Drug Administration [FDA]
Measure of cell viability is critical in the cell-base assay. Analysis of cell viability is necessary for the characterization of cell responses to cytotoxic drugs and environmental stress. A RealTime-Glo MT Cell Viability Assay to monitor cell viability in real time of continues cell culture during 40 hours of compound treatment was used to screen Tox21 10K library compounds in Hek293 cells. The RealTime-Glo MT Cell Viability Assay is a nonlytic, homogeneous, bioluminescent method to measure cell viability in real time using a simple, plate-based method. The assay involves adding NanoLuc luciferase and a cell-permeant prosubstrate to cells in culture. Viable cells reduce the proprietary prosubstrate to generate a substrate for NanoLuc luciferase. This substrate diffuses from cells into the surrounding culture medium, where it is rapidly used by the NanoLuc Enzyme to produce a luminescent signal. The signal correlates with the number of viable cells, making the assay well suited for cytotoxicity studies.
Tox21 Assay Protocol Summary:
The mixture of Hek293 cell suspension and reagents were dispensed at 600cells/6 ul/well in 1536-well tissue culture treated black solid bottom plates using a Multidrop dispenser. After the assay plates were incubated at a 37 C/5% CO2 incubator for 5 hours, 23 nL of compounds dissolved in DMSO, positive and negative controls was transferred to the assay plate by a pintool work station. The plates were incubated at 37 C for 40 hours. The luminescence intensity were measured at 0h, 8h, 16h, 24h, 32h and 40h time points using ViewLux plate reader during compound treatment.
For orientation: Quantitative high-throughput screening tests each substance at several concentrations.
Turning to `O=C(c1ccc(OCCN2CCCCC2)cc1)c1c(-c2ccc(O)cc2)sc2cc(O)ccc12`, the Potency is 19.5 µM (active) and 21.9 µM (active).
As for `C/C=C/C(=O)O`, the Potency result is “inactive”.
Same read-out and setting: in the case of `CN(C)CCN(Cc1cccs1)c1ccccn1` it was “inactive”; in that of `COC(C)COC(C)COC(C)CO` (stereo not given), “inactive”.
As to `COC(=O)c1ccccc1`, the “activity change, negative = cytotoxicity” value is 0.131% (inactive).
With `c1cc(N(CC2CO2)CC2CO2)ccc1OCC1CO1` (stereo not given), the Potency entry was “inactive”.
The same measure, in the same setting: then `O=C=Nc1ccc(Cc2ccc(N=C=O)cc2)cc1`, with “inactive”.
On to `C=C(C)C(=O)OCCOC(=O)C(=C)C`, for which the Potency entry was “inactive”.
As to `O=Cc1ccccc1O`, the Potency entry is “inactive”.
As for `OC[C@H]1O[C@@H]2O[C@H]3[C@H](O)[C@@H](O)[C@@H](O[C@H]4[C@H](O)[C@@H](O)[C@@H](O[C@H]5[C@H](O)[C@@H](O)[C@@H](O[C@H]6[C@H](O)[C@@H](O)[C@@H](O[C@H]7[C@H](O)[C@@H](O)[C@@H](O[C@H]8[C@H](O)[C@@H](O)[C@@H](O[C@H]1[C@H](O)[C@H]2O)O[C@@H]8CO)O[C@@H]7CO)O[C@@H]6CO)O[C@@H]5CO)O[C@@H]4CO)O[C@@H]3CO`, the Potency entry is “inactive”.
For the molecule `C=CC(C)(CCC=C(C)C)OC(C)=O` (stereo not given), the Potency entry is “inactive”.
For the molecule `CN(C)c1nc(N(C)C)nc(N(C)C)n1`, the Potency entry is “inactive”.
On the same count and under the same terms, then `CCC(C)c1ccccc1O` (stereo not given), with “inactive”; and `CCCCOCCOCCO`, with “inactive”; and `COc1ccc(C(=O)CC(=O)c2ccc(C(C)(C)C)cc2)cc1`, with 29.6 µM (active) and inactive.
Consider `CCCCC(CC)COC(=O)c1ccc(N(C)C)cc1` (stereo not given), for which the Potency entry is “inactive”.
In the case of `CC(C(=O)O)c1cccc(C(=O)c2ccccc2)c1` (stereo not given), the Potency entry was “inactive”.
Same read-out and setting: in the case of `CN(C)CCC=C1c2ccccc2CCc2ccccc21` it was “inactive”; in that of `CN(C)C(=N)N=C(N)N`, “inactive”; in that of `CC(C)=CCCC(C)CCO` (stereo not given), “inactive”.
The same measure, in the same setting: then `O=C(O)c1ccccc1Nc1cccc(C(F)(F)F)c1`, with “inactive”.
For `O=CCCCC=O`, the “activity change, negative = cytotoxicity” value is -0.352% (inactive).
With `Nc1ccc(Cl)cc1Cl`, the Potency result was “inactive”.
Still for that read-out and setting: in the case of `O=C(COc1ccc(Cl)cc1)N1CCN(Cc2ccc3c(c2)OCO3)CC1` it was 38.9 µM (active) and inactive; in that of `Cc1cccc(N(C)C(=S)Oc2ccc3ccccc3c2)c1`, “inactive”; in that of `O=S(=O)(O)c1ccc(O)cc1`, “inactive”.
Same read-out and setting: in the case of `CCOCCOCCO` it was “inactive”; in that of `CC(=O)CC/C=C(\C)CCC=C(C)C`, “inactive”; in that of `c1ccc2cc(Nc3ccc(Nc4ccc5ccccc5c4)cc3)ccc2c1`, “inactive”.
As for `CCC(C)CO` (stereo not given), the “activity change, negative = cytotoxicity” value was 2.62% (inactive).
Consider `O=P(O)(O)O`, for which the Potency result is “inactive”.
Consider `CC(C)=CCC/C(C)=C\CO`, for which the Potency entry is “inactive”.
Regarding `O=CCc1ccccc1`, the Potency result was “inactive”.
Same read-out and setting: then `COc1ccccc1/C=C/C=O`, with “inactive”.
Consider `CC(=O)c1ccccn1`, for which the Potency entry is “inactive”.
On the same count and under the same terms, then `CCCCc1oc2ccccc2c1C(=O)c1cc(I)c(OCCN(CC)CC)c(I)c1`, with 39.2 µM (active) and 21.3 µM (active).
The same measure, in the same setting: in the case of `CC(C)OC(=O)C(C)(C)Oc1ccc(C(=O)c2ccc(Cl)cc2)cc1` it was 21.9 µM (active) and 16.9 µM (active); in that of `Brc1cc(Oc2cc(Br)c(Br)c(Br)c2Br)c(Br)c(Br)c1Br`, “inactive”.
As to `CC(=O)C1(C)CC2=C(CCCC2(C)C)CC1C` (stereo not given), the Potency result is “inactive”.
Still for that read-out and setting: then `COC(=O)C1=C(C)NC(C)=C(C(=O)OCCN(C)Cc2ccccc2)C1c1cccc([N+](=O)[O-])c1` (stereo not given), with 21.7 µM (active) and 16.9 µM (active).
